EBI2 block = antagonists of human EBI2 receptor; EBI2 beta-arrestin recruitment, luminescence, 7a,25-OHC stimulated; inhibition, % at 5 µM; AID 651636; 360,000 compounds, 0.81% hits; in the data active = inhibition above about 38%;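 also: enzyme fragment complementation signal reports receptor beta-arrestin coupling in cells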
Target sequence (P32249 whole entry, looked up, the tested form may be a part): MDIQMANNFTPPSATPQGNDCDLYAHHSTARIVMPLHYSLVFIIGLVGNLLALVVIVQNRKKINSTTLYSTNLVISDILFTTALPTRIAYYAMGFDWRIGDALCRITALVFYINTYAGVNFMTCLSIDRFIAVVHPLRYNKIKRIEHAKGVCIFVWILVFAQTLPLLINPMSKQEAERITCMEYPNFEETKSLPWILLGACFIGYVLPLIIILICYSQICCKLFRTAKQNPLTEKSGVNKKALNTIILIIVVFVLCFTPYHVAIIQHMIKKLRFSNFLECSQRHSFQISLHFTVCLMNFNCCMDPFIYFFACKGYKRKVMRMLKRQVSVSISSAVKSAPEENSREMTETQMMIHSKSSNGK
SENP8 block-1 = blocks the human protease SENP8; Q96LD8; purified SENP8, Z-RLRGG-aminoluciferin cleavage, luminescence; inhibition, % at 10 µM; 330,000 compounds, 1.2% hits; AID 2540; in the data active = inhibition above about 50%
Target sequence (Q96LD8 whole entry, looked up): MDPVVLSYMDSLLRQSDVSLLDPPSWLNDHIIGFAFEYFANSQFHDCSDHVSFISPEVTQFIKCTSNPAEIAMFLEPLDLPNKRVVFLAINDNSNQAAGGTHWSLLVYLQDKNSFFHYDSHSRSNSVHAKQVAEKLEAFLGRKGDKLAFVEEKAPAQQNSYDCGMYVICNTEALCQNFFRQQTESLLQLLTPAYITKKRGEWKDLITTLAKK
SENP7 block = blocks the human protease SENP7. Q9BQF6. recombinant SENP7, Z-RLRGG-aminoluciferin luminescence, 40 min. inhibition, % at 5 µM. 330,000 compounds, 1.5% hits. AID 434973;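 active = inhibition above about 50% at the single test dose, limit read from the data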
SENP6 inh = inhibitors of human SENP6 protease. Recombinant SENP6 catalytic domain, aminoluciferin luminescence. Q9GZR1. AID 2599. 330,000 compounds, 1.8% hits. inhibition, % at 10 µM;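 active = inhibition above about 50% at the single tested dose, limit read from the data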
SENP8 block-2 = SENP8 (human) protease inhibition; recombinant SENP8, Nedd8 substrate fluorescence; Q96LD8; inhibition, % at 20 µM; 360,000 compounds, 0.64% hits; in the data active = inhibition mostly above about 40%, no sharp cut-off; inactive = mostly below about 27%
AHR activator = human AHR activation; activation, % at 5 µM; AHR-responsive luciferase reporter cells, luminescence; P35869; 320,000 compounds, 2.5% hits; in the data active = activation above about 47%
AHR act cf = confirmation of human aryl hydrocarbon receptor activators | 2,300 compounds, 87% hits | shares compounds with AHR activator | human cells, AHR-responsive luciferase reporter, luminescence | activation, % at 9 µM; in the data active = activation above about 49%;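 also: HepG2 hepatoma cells carrying a DRE-driven firefly luciferase reporter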
PXR counter = counter-screen for AHR activators: human PXR activators; shares compounds with AHR activator; cell-based PXR reporter, luciferase luminescence; activation, % at 11.6 µM; 2,300 compounds, 88% hits; in the data active = activation above about 11%;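 also: human hepatoma DPX-2 cells expressing full-length human PXR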
Of the large screens only hits and unclear results are named; the others gave an inactive call (follow-up assays come after a bar, where shown). The list is not random: actives were taken first. Their share in the collection is about 5%.

Cc1ccc2[nH]c3nc(N/N=C/c4cccc(O)c4)nnc3c2c1	none
CN=c1scc(C)n1/N=C/c1cc(Br)c(O)c(Br)c1	AHR activator 117.6 | AHR act cf 109.7 | PXR counter 13.8
O=C(Nc1ccnn1C1CCN(Cc2ccc(CO)o2)CC1)c1ccccc1	none
O=C(CCC(=O)N1CCN(c2ccccn2)CC1)Nc1nnc(C(F)(F)F)s1	none
O=C(Nc1ccc2c(c1)OCO2)c1c(Cl)nc2sccn12	AHR activator 114.2 | AHR act cf 154.2 | PXR counter 53.3
CCOc1ccc(CCNC(=O)c2sc3nc4n(c(=O)c3c2C)CCC4)cc1	none
CC(O)Cc1cn([C@@H](CCCCNC(=O)OC(C)(C)C)C(=O)N2CCN(C(=O)OC(C)(C)C)CC2)nn1 (stereo partly specified)	none
Cc1c(NC(=O)c2ccco2)cccc1-c1nc2cccnc2s1	AHR activator 109.0 | AHR act cf 89.6 | PXR counter 14.3
CCN(CC)S(=O)(=O)c1ccc(O)c(NS(=O)(=O)c2ccccc2F)c1	none
COc1ccc(-c2nc(CSCC(=O)NCCCN3CCCC3=O)c(C)o2)cc1OC	none
N#CC1=C(N)Oc2n[nH]c(-c3ccc(F)cc3)c2C1c1cccc(OC(=O)N2CCOCC2)c1 (stereo unspecified)	AHR activator 106.2 | AHR act cf 115.4 | PXR counter 31.6
O=C(Nc1ccc(Br)cc1)c1cnc[nH]1	AHR activator 108.8 | AHR act cf 67.7 | PXR counter 18.5
CN(C)c1ccc(/C=N\NC(=O)c2csnn2)cc1	AHR activator 110.9 | AHR act cf 54.5 | PXR counter 10.2
S=C(NCc1ccco1)Nc1ccc(Br)cn1	AHR activator 81.2 | AHR act cf 59.3 | PXR counter 16.5
O=C(CSc1nc2nc3c(cc2c(=O)n1-c1ccccc1)CCCC3)Nc1ccccc1	none
OCCCNc1nc(-c2ccc(Cl)cc2)nc2ccccc12	AHR activator 88.4 | AHR act cf 103.6 | PXR counter 62.1
COc1ccc(-c2csc(NC(=O)c3c(C)noc3C)n2)cc1F	none (no result: AHR activator)
Cc1nc(N2CCC(C)CC2)c2c(C)c(C(=O)Nc3ccc(C)c(F)c3)sc2n1	none
C[n+]1c(-c2ccccc2)sc([S-])c1-c1ccccc1	none
CC(C)[C@H](N)C(=O)NC[C@H]1CC[C@H](C(=O)N[C@@H](Cc2ccccc2)C(=O)O)CC1	none
CCc1ccc2[nH]c3nc(N/N=C/c4ccc(O)cc4O)nnc3c2c1	AHR activator 83.3 | AHR act cf 89.7
COc1cc(NC(=O)C/C(C)=N/NC(=O)C(OC)c2ccccc2)c(OC)cc1Cl (stereo unspecified)	AHR activator 105.2 | AHR act cf inactive | PXR counter inactive
O=C(NCCc1ccccc1)c1c[nH]c2c(F)cccc2c1=O	AHR activator 141 | AHR act cf 130 | PXR counter 83
COc1cccc(/C=C/C(=O)OCC(=O)NC2CC2)c1OC	none
Cc1c(C(=O)O/N=C(\N)c2ccccn2)cccc1[N+](=O)[O-]	SENP8 block-1 77.7, SENP7 block 85.1, SENP6 inh 78.6, AHR activator 97.0 | AHR act cf 92.0 | PXR counter 11.6
CCCCc1ccc(S(=O)(=O)NC2CCS(=O)(=O)C2)cc1 (stereo unspecified)	none
O=C(CC1C(=O)NCCN1Cc1c(F)cccc1Cl)NC1CCCC1 (stereo unspecified)	none
N#CC1=C(N)Oc2n[nH]c(-c3ccc(F)cc3)c2C1c1ccncc1 (stereo unspecified)	AHR activator 105.6 | AHR act cf 103.5 | PXR counter 17.7
COC(=O)C1=C/C=C\CN(C(c2ccccc2)c2ccccc2)/C=C\1C(=O)OC	none (no result: SENP8 block-1, SENP7 block, SENP6 inh, AHR activator)
CC(=O)Nc1cccc(NC(=O)c2cc(-c3cccnc3)nc3ccc(Br)cc23)c1	none
Nc1ccccc1Nc1nc2ccccc2[nH]1	AHR activator 95 | AHR act cf inactive | PXR counter inactive
Cn1c(N)c(C(=O)COC(=O)CCCOc2ccc(Cl)cc2Cl)c(=O)n(C)c1=O	none
COc1ccc(Br)cc1C(=O)Nc1ccc(N2CCCC2)cc1	AHR activator 104.6 | AHR act cf 148.1 | PXR counter 17.7
O=C(Nc1cc(Cl)ccc1-n1cncn1)c1cccs1	AHR activator 84 | AHR act cf 116 | PXR counter 20
COc1cc2c(cc1NC(=O)c1ccc3c(c1)OCO3)oc1ccccc12	AHR activator 99 | AHR act cf 119 | PXR counter 24
CCOC(=O)c1[nH]c2cc3c(cc2c1NC(=O)CN1CCCCC1C)OCO3 (stereo unspecified)	AHR activator 96.9 (no result: EBI2 block, SENP8 block-2) | AHR act cf 91.7 | PXR counter 181.8
C=CCn1c(=O)c(C(=O)Nc2ccccc2S(N)(=O)=O)c(O)c2ccccc21	none
O=[N+]([O-])c1cccc(N/N=C/c2cccc3ccccc23)c1	AHR activator 61
Nc1ccc2c(c1)OC1(CCCCC1)O2	none (no result: SENP8 block-1, SENP7 block, SENP6 inh, AHR activator)
Cc1ccc(/C=N/Nc2ncnc3nc[nH]c23)cc1	AHR activator 115.2 | AHR act cf 104.2 | PXR counter 84.1
C[C@H](NC(=O)[C@@H]1CSC2c3ccccc3C(=O)N21)C(=O)NCCc1ccc(F)cc1 (stereo partly specified)	AHR activator 96 | AHR act cf 104 | PXR counter 55
COC(=O)/C=C1\S/C(=N/N=C/c2ccccc2)NC1=O	none
O=c1nc(Nc2ccc(Br)cc2)sc2ccc([N+](=O)[O-])cc12	AHR activator 95.6 | AHR act cf 101.7
O=C(O)CN1CCNCCN(CC(=O)O)CCNCC1	none (no result: SENP8 block-1, SENP7 block, SENP6 inh, AHR activator)
O=C1c2ccccc2-c2onc3ccc(Oc4ccccc4)c1c23	none
O=C(N/N=C/c1c[nH]c2c1ccc1ccccc12)c1ccc([N+](=O)[O-])cc1	AHR activator 105 | AHR act cf 79 | PXR counter 11
COc1ccc(OC)c(S(=O)(=O)Nc2ccc(O)c3ccccc23)c1	none
COc1cc(N)c(Cl)cc1NC(=O)c1ccccc1	AHR activator 94.3 | AHR act cf 117.4 | PXR counter 14.9
C/C(=C1/C(=O)N(c2ccc([N+](=O)[O-])cc2)N=C1c1ccccc1)N(C)C	AHR activator 87.4 (no result: EBI2 block, SENP8 block-2) | AHR act cf inactive | PXR counter 28.8
Cc1cccc(CSCCNC(=O)COc2ccc(Cl)cc2)c1	none
Cc1cccc(C(=O)N/N=C/c2ccc3c(c2)OCO3)n1	none
CCCn1c(N)c(C(=O)CSc2ncnc3sccc23)c(=O)n(C)c1=O	none (no result: AHR activator)
O=C(Nc1ccccc1N1CCCC1)c1ccc([N+](=O)[O-])cc1Cl	AHR activator 91 | AHR act cf 87 | PXR counter 212
CCn1c(SCC(=O)NCc2ccco2)nc2ccccc2c1=O	none
O=C(c1[nH]c(C(F)(F)F)nc1-c1ccccc1)N1CCN(c2ncc(C(F)(F)F)cc2Cl)CC1	none (no result: SENP8 block-1, SENP7 block, SENP6 inh, AHR activator)
Cc1cc(/C=C2/NC(=O)NC2=O)c(C)n1-c1ccccn1	AHR activator 136.6 | AHR act cf 87.9 | PXR counter 22.6
CCN1C(=O)/C(=C/C=C2\C=CN(CC)c3ccccc32)SC1=S	SENP8 block-2 63.9 (no result: SENP8 block-1, SENP7 block, SENP6 inh)
COc1cc(NC(=O)C(C)Oc2ccccc2)c(OC)cc1NC(=O)c1ccccc1 (stereo unspecified)	AHR activator 82.0 | AHR act cf 99.8 | PXR counter 14.1
